Values joined by “and” are separate entries in the source; they are usually repeats but may differ in a detail not shown here. Identical values can stand only once. About 83,000 compounds went through this panel and 20% of them were active in at least one assay; those are over-represented in the sample as a whole.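 96-well plates, one dose, 48 hours. Percent growth reported; active if below 10.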 Unmarked numbers belong to inactive results. Active and inactive are the calls of the source.
Columns and labels:
Assay in all cases: NCI-60 one-dose screen, 48 h (100 = growth as untreated, 0 = no growth, -100 = all killed)
HCT-15 colon = details: 10 µM
HT29 colon = details: 10 µM
SNB-75 CNS = details: 10 µM
SNB-19 CNS = details: 10 µM
PC-3 prostate = details: 10 µM
UACC-62 melanoma = details: 10 µM
LOX IMVI melanoma = details: 10 µM unless noted
SK-MEL-28 melanoma = details: 10 µM
SK-MEL-2 melanoma = details: 10 µM
UO-31 renal = details: 10 µM
TK-10 renal = details: 10 µM
ACHN renal = details: 10 µM
CAKI-1 renal = details: 10 µM
A498 renal = details: 10 µM
CCRF-CEM leukemia = details: 10 µM
MOLT-4 leukemia = details: 10 µM
SK-MEL-5 melanoma = details: 10 µM unless noted

Row | Structure (SMILES) | growth (HCT-15 colon) | growth (HT29 colon) | growth (SNB-75 CNS) | growth (SNB-19 CNS) | growth (PC-3 prostate) | growth (UACC-62 melanoma) | growth (LOX IMVI melanoma) | growth (SK-MEL-28 melanoma) | growth (SK-MEL-2 melanoma) | growth (UO-31 renal) | growth (TK-10 renal) | growth (ACHN renal) | growth (CAKI-1 renal) | growth (A498 renal) | growth (CCRF-CEM leukemia) | growth (MOLT-4 leukemia) | growth (SK-MEL-5 melanoma)
1 | CCN1/C(=C/C=C/C=C/c2sc3ccccc3[n+]2CC)Sc2ccccc21 | -20.9% (active) | -66.1% (active) | -45.6% (active) | -5.19% (active) | 7.09% (active) | -74.6% (active) | -57.5% (active) | -56.6% (active) | -59.1% (active) | -35.3% (active) | -6.28% (active) | -45.6% (active) | -0.841% (active) | 9.48% (active) | 8.96% (active) | -31.7% (active) | –
2 | OCC(O)C(O)C(O)C(/C=N/Nc1ccccc1)=N/Nc1ccccc1 (centres undefined) | 75% | 93.2% | 66.3% | 97.4% | 72.6% | 43.6% | 51.8% | 103% | 121% | 61.1% | 91.8% | 67.5% | 78% | 43.9% | 75.4% | 101% | –
3 | CN(C)C(=S)SC(=S)N(C)C | 87.5% and 95.5% | 82.2% and 59.8% | 97.2% and 89.7% | 98.7% and 109% | 93.1% and 89.6% | 92.1% and 103% | 99.8% and 90.9% | 105% and 104% | 107% and 93.2% | 91.2% and 79.1% | 113% and 112% | 101% and 107% | 104% and 103% | 94.7% | 80.6% and 71.3% | 92.4% and 85% | –
4 | O=C1NC(=O)c2cc([N+](=O)[O-])ccc21 | 107% | 109% | – | 109% | 101% | 102% | 104% | 120% | 107% | 85.5% | 99.3% | 103% | 86.4% | 99.2% | 45.3% | 96.9% | 104%
